Laboratory results published in PubChem BioAssay AID1159580 (chemical genetic matrix, 2015).
Hit rate of the full screen: of about 5,500 compounds, about 2,000 (36%) were called active. Another 18% or so got no clear call; they are omitted. Rule as the data show it: active = normalized growth mostly below about 0.91 (no sharp cut-off); inconclusive = no clear call, values can overlap the other calls; inactive = mostly above about 0.92. The list shows a part of the results.

Assay: chemical genetic growth profiling, strain panel (AID 1159580);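 also: tested at 20 µM; growth read once vehicle control cultures reached saturation at 30 °C; 1 = growth at the plate median or of vehicle wells; lower values mean less growth of the strain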
Settings: growth OD

Measured: normalized growth

COc1ccc(C(=O)c2ccccc2O)c(O)c1
active: S. cerevisiae deletion strains, locus YKL085W, strain MDH1 (second series), hits give low values 0.905 | S. cerevisiae deletion strains, locus YKL085W, strain MDH1, hits give low values 0.905 | S. cerevisiae deletion strains, locus YKL160W, strain elf1, hits give low values 0.896 | S. cerevisiae deletion strains, locus YKR001C, strain vps1, hits give low values 0.71 | S. cerevisiae deletion strains, locus YKR026C, strain gcn3, hits give low values 0.894 | S. cerevisiae deletion strains, locus YKR091W, strain srl3, hits give low values 0.901 | S. cerevisiae deletion strains, locus YLL026W, hits give low values 0.88 | S. cerevisiae deletion strains, locus YLL041C, strain sdh2, hits give low values 0.885 | S. cerevisiae deletion strains, locus YLR027C, strain aat2, hits give low values 0.875 | S. cerevisiae deletion strains, locus YLR039C, strain RIC1, hits give low values 0.63 | S. cerevisiae deletion strains, locus YLR221C, strain rsa3, hits give low values 0.891 | S. cerevisiae deletion strains, locus YLR258W, strain gsy2, hits give low values 0.869 | S. cerevisiae deletion strains, locus YLR262C, strain YPT6 (second series), hits give low values 0.46 | S. cerevisiae deletion strains, locus YLR262C, strain YPT6, hits give low values 0.562 | S. cerevisiae deletion strains, locus YLR320W, strain mms22, hits give low values 0.717 | S. cerevisiae deletion strains, locus YLR342W, strain FKS1, hits give low values 0.872 | S. cerevisiae deletion strains, locus YLR370C, strain arc18, hits give low values 0.841 | S. cerevisiae deletion strains, locus YLR384C, strain iki3, hits give low values 0.89 | S. cerevisiae deletion strains, locus YLR418C, strain cdc73, hits give low values 0.821 | S. cerevisiae deletion strains, locus YML120C, strain ndi1, hits give low values 0.878 | S. cerevisiae deletion strains, locus YML124C, strain tub3, hits give low values 0.925 | S. cerevisiae deletion strains, locus YMR058W, strain fet3, hits give low values 0.824 | S. cerevisiae deletion strains, locus YMR129W, hits give low values 0.888 | S. cerevisiae deletion strains, locus YMR205C, strain PFK2, hits give low values 0.803 | S. cerevisiae deletion strains, locus YMR223W, strain ubp8, hits give low values 0.873 | S. cerevisiae deletion strains, locus YMR231W, strain pep5, hits give low values 0.895 | S. cerevisiae deletion strains, locus YNL071W, strain lat1, hits give low values 0.75 | S. cerevisiae deletion strains, locus YNL209W, strain ssb2, hits give low values 0.913 | S. cerevisiae deletion strains, locus YNL233W, strain BNI4, hits give low values 0.869 | S. cerevisiae deletion strains, locus YNL248C, strain rpa49, hits give low values 0.858 | S. cerevisiae deletion strains, locus YNL271C, strain bni1, hits give low values 0.91 | S. cerevisiae deletion strains, locus YNL298W, strain CLA4, hits give low values 0.899 | S. cerevisiae deletion strains, locus YNL307C, strain MCK1, hits give low values 0.874 | S. cerevisiae deletion strains, locus YNL322C, strain KRE1 (second series), hits give low values 0.888 | S. cerevisiae deletion strains, locus YNR049C, strain mso1, hits give low values 0.889 | S. cerevisiae deletion strains, locus YOL147C, strain pex11, hits give low values 0.924 | S. cerevisiae deletion strains, locus YOR001W, strain rrp6, hits give low values 0.794 | S. cerevisiae deletion strains, locus YOR070C, strain gyp1, hits give low values 0.913 | S. cerevisiae deletion strains, locus YOR083W, strain WHI5, hits give low values 0.884 | S. cerevisiae deletion strains, locus YOR106W, strain vam3, hits give low values 0.866 | S. cerevisiae deletion strains, locus YOR184W, strain ser1, hits give low values 0.754 | S. cerevisiae deletion strains, locus YOR265W, strain rbl2, hits give low values 0.891 | S. cerevisiae deletion strains, locus YOR270C, strain vph1, hits give low values 0.469 | S. cerevisiae deletion strains, locus YOR290C, strain snf2, hits give low values 0.803 | S. cerevisiae deletion strains, locus YPL051W, strain arl3, hits give low values 0.729 | S. cerevisiae deletion strains, locus YPL078C, strain atp4, hits give low values 0.79 | S. cerevisiae deletion strains, locus YPL240C, strain hsp82, hits give low values 0.901 | S. cerevisiae deletion strains, locus YPR141C, strain kar3, hits give low values 0.905 | S. cerevisiae deletion strains, strain wtn01, hits give low values 0.891
inactive: S. cerevisiae deletion strains, locus YJR066W, strain TOR1, hits give low values 0.901 | S. cerevisiae deletion strains, locus YKL009W, strain mrt4, hits give low values 0.895 | S. cerevisiae deletion strains, locus YKL068W, hits give low values 0.944 | S. cerevisiae deletion strains, locus YKL190W, strain CNB1, hits give low values 0.963 | S. cerevisiae deletion strains, locus YLL001W, strain dnm1, hits give low values 0.92 | S. cerevisiae deletion strains, locus YLR058C, strain SHM2, hits give low values 0.919 | S. cerevisiae deletion strains, locus YLR102C, strain apc9, hits give low values 0.948 | S. cerevisiae deletion strains, locus YLR113W, strain HOG1, hits give low values 0.907 | S. cerevisiae deletion strains, locus YLR268W, strain sec22, hits give low values 0.938 | S. cerevisiae deletion strains, locus YLR330W, strain CHS5, hits give low values 0.923 | S. cerevisiae deletion strains, locus YLR342W, strain FKS1 (second series), hits give low values 0.838 | S. cerevisiae deletion strains, locus YLR357W, strain rsc2, hits give low values 0.986 | S. cerevisiae deletion strains, locus YLR371W, strain rom2, hits give low values 0.91 | S. cerevisiae deletion strains, locus YML016C, strain PPZ1, hits give low values 0.93 | S. cerevisiae deletion strains, locus YML032C, strain rad52, hits give low values 0.923 | S. cerevisiae deletion strains, locus YMR078C, strain ctf18, hits give low values 0.913 | S. cerevisiae deletion strains, locus YMR125W, strain sto1, hits give low values 0.915 | S. cerevisiae deletion strains, locus YMR263W, strain SAP30, hits give low values 0.903 | S. cerevisiae deletion strains, locus YMR307W, strain GAS1, hits give low values 0.852 | S. cerevisiae deletion strains, locus YNL067W, strain RPL9B, hits give low values 0.892 | S. cerevisiae deletion strains, locus YNL128W, strain TEP1, hits give low values 0.948 | S. cerevisiae deletion strains, locus YNL183C, strain NPR1, hits give low values 0.908 | S. cerevisiae deletion strains, locus YNL250W, strain rad50, hits give low values 0.951 | S. cerevisiae deletion strains, locus YNL322C, strain KRE1, hits give low values 0.983 | S. cerevisiae deletion strains, locus YNR052C, strain pop2, hits give low values 0.96 | S. cerevisiae deletion strains, locus YOL006C, strain TOP1, hits give low values 0.564 | S. cerevisiae deletion strains, locus YOL012C, strain htz1 1.21 | S. cerevisiae deletion strains, locus YOR061W, strain CKA2, hits give low values 0.945 | S. cerevisiae deletion strains, locus YOR069W, strain VPS5, hits give low values 0.955 | S. cerevisiae deletion strains, locus YOR080W, strain dia2, hits give low values 0.919 | S. cerevisiae deletion strains, locus YOR136W, strain idh2, hits give low values 0.961 | S. cerevisiae deletion strains, locus YOR144C, strain elg1, hits give low values 0.938 | S. cerevisiae deletion strains, locus YOR231W, strain MKK1, hits give low values 0.958 | S. cerevisiae deletion strains, locus YOR316C, strain cot1, hits give low values 0.936 | S. cerevisiae deletion strains, locus YPL055C, strain LGE1, hits give low values 0.9 | S. cerevisiae deletion strains, locus YPL106C, strain sse1, hits give low values 0.935 | S. cerevisiae deletion strains, locus YPL241C, strain CIN2, hits give low values 0.972 | S. cerevisiae deletion strains, locus YPL256C, strain CLN2, hits give low values 0.918 | S. cerevisiae deletion strains, locus YPR119W, strain clb2, hits give low values 0.931 | S. cerevisiae deletion strains, locus YPR163C, strain tif3, hits give low values 0.968 | S. cerevisiae deletion strains, locus YPR167C, strain met16, hits give low values 0.925 | S. cerevisiae strains, strain wild type, hits give low values 0.951
